# Experimental data published in the supplement of paper PMC10127200.
# Structures can show the parent of a compound that is named as a salt.
# Columns and labels:
# Assay in all cases: Euclidean distance of Cell Painting phenotypic profile (signed KS, 77 features) to DMSO centroid (dimensionless distance); 5 or 10 uM (library dependent); higher = stronger phenotypic change vs DMSO (phenoactivity)
# Details in all cases: 48 h
# [1] = test system: 786-O
# Method in brief: (§1)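 At 10 or 5 uM, as set by the library, and 0.1% DMSO final, compounds were applied for 48 h to five cancer lines and one healthy fibroblast line. Stained cells were imaged confocally at 20X in 9 fields per well, and Harmony extracted 77 features scored as signed Kolmogorov-Smirnov statistics against vehicle wells on the same plate. Profiles underwent plate-position correction, correlation weighting and replicate averaging at the top dose. Phenoactivity is the Euclidean distance from each such profile to the median vehicle profile.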
# [2] = test system: A549
# Method in brief: as §1
# [3] = test system: DU145
# Method in brief: as §1
# [4] = test system: FB
# Method in brief: as §1
# [5] = test system: HEPG2
# Method in brief: as §1
# [6] = test system: OVCAR4
# Method in brief: as §1
SMILES,Euclidean distance [1],Euclidean distance [2],Euclidean distance [3],Euclidean distance [4],Euclidean distance [5],Euclidean distance [6]
OCc1ccccc1O[C@@H]1O[C@H](CO)[C@@H](O)[C@H](O)[C@H]1O [Salicin],1.17,0.655,0.503,0.638,0.419,1.21
CC1(C)OC(=O)NC1=O [5.5-Dimethyloxazolidine-2.4-dione],0.865,0.849,1.06,1.02,0.557,0.894
O=C(O)c1ccc(Nc2ncc3c(n2)-c2ccc(Cl)cc2C(c2c(F)cccc2F)=NC3)cc1,2.83,3.8,2.7,2.34,3.27,3.07
CC1(C)S[C@@H]2[C@H](NC(=O)Cc3ccccc3)C(=O)N2[C@H]1C(=O)O [Penicillin G Sodium],1.04,0.576,1.12,0.979,0.871,1.93
CC(C)N(CCCNC(=O)Nc1ccc(C(C)(C)C)cc1)C[C@H]1O[C@@H](n2cc(Br)c3c(N)ncnc32)[C@H](O)[C@@H]1O,0.633,1.32,1.19,1.58,1.15,0.804
O=c1c(-c2ccc(O)cc2)coc2cc(O)ccc12 [Daidzein],0.746,0.736,0.716,0.782,0.606,1.13
CCC[C@@H]1C[C@@H](C(=O)N[C@@H]([C@H]2O[C@H](SC)[C@H](O)[C@@H](O)[C@H]2O)[C@@H](C)O)N(C)C1 [Lincomycin Hydrochloride Monohydrate],0.425,0.311,0.923,0.981,0.275,1.41
COc1cccc2c1C(=O)c1c(O)c3c(c(O)c1C2=O)C[C@@](O)(C(=O)CO)C[C@@H]3O[C@H]1C[C@H](N)[C@H](O[C@@H]2CCCCO2)[C@H](C)O1 [Pirarubicin],3.6,4.43,3.47,4.28,4.37,4.83
C=C[C@](C)(O)CC[C@@H]1[C@@]2(C)CCCC(C)(C)[C@@H]2CC[C@@]1(C)O [Sclareol],0.617,0.762,0.574,0.717,0.546,1.39
CC(C)CCNC(=O)[C@H](CC(C)C)NC(=O)[C@H]1O[C@@H]1C(=O)O [Loxistatin Acid (E-64C)],1.6,2.18,1.48,1.04,1.44,1.5
Cc1nc2ccc(-n3ncc(C(=O)c4cc5ccccc5[nH]4)c3N)cc2[nH]1,2.53,2.28,1.14,3.31,1.73,1.67
CCCCCCCCCCCCCCCCOP(=O)([O-])OCC[N+](C)(C)C [Miltefosine],1.74,1.27,1.17,1.39,1.15,1.63
NC(=O)NO [Hydroxyurea],1.25,0.771,1.13,0.703,0.79,1.18
COc1cc2ncnc(Nc3ccc(F)c(Cl)c3)c2cc1NC(=O)/C=C/CN1CCCCC1,3.46,4.69,2.82,2.17,1.47,2.05
O=C1NC(=O)C(c2ccccc2)(c2ccccc2)N1 [Phenytoin],0.857,0.495,1,1.34,0.945,0.752
CN(CCOc1ccc(CC2SC(=O)NC2=O)cc1)c1ccccn1 (configuration not stated) [Rosiglitazone maleate],0.964,0.896,1.89,1.31,0.95,1.34
O=C1OC2(c3ccc(O)cc3Oc3cc(O)ccc32)c2ccccc21 [Fluorescein],0.775,0.447,0.83,0.881,1.12,1.27
COc1cc2ncc(-c3ccccc3)nc2cc1OC [Tyrphostin AG 1296],1.46,1.34,1.58,1.3,1.42,1.6
COCCOc1cnc2ccn([C@H](C)c3nnc4c(F)cc(-c5cnn(C)c5)cn34)c(=O)c2c1,1.01,1.18,1.5,1.29,1.39,1.46
Cn1cnc([N+](=O)[O-])c1Sc1ncnc2[nH]cnc12 [Azathioprine],0.644,0.642,1.33,1.04,2.09,0.817
Nc1cc(F)ccc1NC(=O)/C=C/c1cnn(C/C=C/c2ccccc2)c1,1.54,1.02,0.877,2.44,1.27,0.895
CNC(=O)c1cc(Oc2ccc(NC(=O)Nc3ccc(Cl)c(C(F)(F)F)c3)c(F)c2)ccn1 [Regorafenib (BAY 73-4506)],1.82,2.6,1.66,1.6,1.42,1.63
O=C1OC(c2ccc(O)cc2)(c2ccc(O)cc2)c2ccccc21 [Phenolphthalein],1.6,0.655,1.35,0.979,0.6,1.49
CN(C)CCn1nnnc1SCC1=C(C(=O)O)N2C(=O)[C@@H](NC(=O)Cc3csc(N)n3)[C@H]2SC1 [Cefotiam hydrochloride],1.2,1.06,0.774,0.93,0.739,0.935

SMILES,Euclidean distance [1],Euclidean distance [2],Euclidean distance [3],Euclidean distance [4],Euclidean distance [5],Euclidean distance [6]
O=C(/C=C/c1cccc(S(=O)(=O)Nc2ccccc2)c1)NO [Belinostat (PXD101)],1.71,2.39,2.38,1.82,1.99,1.12
O=C(c1ccc(C(=O)N2CCC(N3CCCC3)CC2)c(Nc2ccccc2)c1)N1CCC(N2CCCC2)CC1,0.8,1.05,0.703,0.904,0.536,0.678
O=C(O[C@@H]1Cc2c(O)cc(O)cc2O[C@@H]1c1ccc(O)c(O)c1)c1cc(O)c(O)c(O)c1 [(-)-Epicatechin gallate],1.61,0.725,1.16,1.3,0.724,0.782
Clc1ccc(CSC(Cn2ccnc2)c2ccc(Cl)cc2Cl)cc1 (configuration not stated) [Sulconazole Nitrate],1.3,1.23,1.07,0.983,1.1,1.31
CC1(C)CCC(CN2CCN(c3ccc(C(=O)NS(=O)(=O)c4ccc(NCC5CCOCC5)c([N+](=O)[O-])c4)c(Oc4cnc5[nH]ccc5c4)c3)CC2)=C(c2ccc(Cl)cc2)C1,2.06,1.55,1.25,0.81,1.11,1.16
O=C(O)CSCC(=O)NC1CCSC1=O (configuration not stated) [Erdosteine],0.988,1.09,1.06,1.07,1.27,1.1
COc1ccc(COc2cc3oc(=O)c4cc(C(C)O)ccc4c3cc2OC)cc1 (configuration not stated) [Palomid 529 (P529)],1.8,1.25,1.29,1.02,1.33,1.06
O=C(O)c1ccccc1O [Salicylic acid],0.877,0.32,0.898,0.648,0.308,1.08
COC(=O)C1=C(C)NC(C)=C(C(=O)OC2CCCN(Cc3ccccc3)C2)C1c1cccc([N+](=O)[O-])c1 (configuration not stated) [Benidipine HCl],1.39,0.86,0.823,0.926,0.713,1.45
CC(=C(CCO)SSCC1CCCO1)N(C=O)Cc1cnc(C)nc1N (stereo in doubt) [Fursultiamine],1.19,0.749,0.785,1.06,0.579,1.17
CC(C)c1onc(-c2c(Cl)cccc2Cl)c1COc1ccc(/C=C/c2cccc(C(=O)O)c2)c(Cl)c1,1.58,0.795,1.01,1.26,1.42,1.02
C#C[C@]1(O)CC[C@H]2[C@@H]3CCC4=Cc5oncc5C[C@]4(C)[C@H]3CC[C@@]21C [Danazol],1.02,1.02,1.43,0.594,1.3,1.02
CCN(C(=O)c1c(O)c2c(Cl)cccc2n(C)c1=O)c1ccccc1 [Laquinimod],0.923,0.95,0.863,0.902,0.638,1.25
CC1=C[C@H]2C(=O)O[C@H]3C[C@@H](C/C=C(\C)C[C@@H](C)/C=C/C=C4\CO[C@H](/C1=N\O)[C@@]42O)O[C@@]1(CC[C@H](C)[C@@H](C)O1)C3.CC[C@H]1O[C@]2(CC[C@@H]1C)C[C@@H]1C[C@@H](C/C=C(\C)C[C@@H](C)/C=C/C=C3\CO[C@@H]4/C(=N\O)C(C)=C[C@@H](C(=O)O1)[C@]34O)O2 [Milbemycin Oxime],0.91,0.957,0.954,1.3,0.456,1.11
CC[C@H](Nc1ncnc2[nH]cnc12)c1nc2cccc(F)c2c(=O)n1-c1ccccc1 [CAL-101 (Idelalisib. GS-1101)],1.28,0.736,1.32,1.79,0.747,1.56
CO/N=C(\C(=O)N[C@@H]1C(=O)N2C(C(=O)O)=C(CSc3nnnn3C)CS[C@H]12)c1csc(N)n1 [Cefmenoxime hydrochloride],0.657,0.643,1.22,0.686,0.775,0.594
C#Cc1cccc(Nc2ncnc3cc(OCCOC)c(OCCOC)cc23)c1 [Erlotinib HCl (OSI-744)],1.55,1.87,1.94,1.57,0.884,2.37
O=C(O)c1ccccc1Nc1cccc(C(F)(F)F)c1 [Flufenamic acid],1.11,1.08,0.674,1.09,0.711,1.36
Cc1c(Cl)cccc1Nc1ncccc1C(=O)O [Clonixin],0.846,1.1,1.6,1.11,0.606,0.98
COc1cccc2cc(-c3nc([C@H]4CC[C@H](C(=O)O)CC4)n4ncnc(N)c34)[nH]c12,2.33,2.18,1.44,3.76,2.92,3.56
CN(C(=O)CN(CCO)CC(=O)N(C)C(C)(C)Cc1ccccc1)C(C)(C)Cc1ccccc1 [Oxethazaine],1.36,2.36,1.13,2.17,1.36,1.96
Cc1ccccc1C(=O)Nc1ccc(C(=O)N2CCCC(O)c3cc(Cl)ccc32)c(C)c1 (configuration not stated) [Tolvaptan],1.6,0.937,0.873,1.14,0.957,0.738
CN(C)CCC(c1ccc(Cl)cc1)c1ccccn1 (configuration not stated) [Chlorpheniramine Maleate],1.37,0.807,1.01,1.23,1.4,1.15
